This is an account of results in PubChem BioAssay (NCI).

Compounds without any hit were thinned out: in the full panel of roughly 83,000, 20% have a hit.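 48-hour exposure, single concentration, 96-well plates; percent growth endpoint where 0 means no net growth. Active: below 10.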 The source made the active and inactive calls.

The test system of the first assay is SR leukemia. The experiment in a line: NCI-60 one-dose screen, 48 h (100 = growth as untreated, 0 = no growth, -100 = all killed). Conditions: 10 µM unless noted.
For the molecule `O=C1c2ccccc2C(=Cc2ccccc2)c2ccccc21`, the growth is 8.17% (active).
Still for that read-out and setting: the result for `N#CC1=C(N)Oc2c(sc3c(F)cccc23)C1c1ccc(Cl)cc1` (stereo not drawn) reads 10.8% (inactive); that for `O=C(Nc1ccc(/C=C2\SC(=O)N(Cc3ccc(OC(F)(F)F)cc3)C2=O)cc1)c1ccc(Cl)c([N+](=O)[O-])c1`, -0.106% (active).
Consider `C[C@@H](C(=O)O)c1ccc2c3cc(Cl)ccc3n(Cc3cc(=O)oc4ccc(Cl)cc34)c2c1`, for which the growth was 94.7% (inactive).
For `Cn1c(=O)c2c(nc(Br)n2CC(=O)Nc2ccc(F)cc2)n(C)c1=O`, the growth is 89.2% (inactive).
The same measure, in the same setting: the result for `COC(=O)C(N)CSC(c1ccccc1)(c1ccccc1)c1ccccc1` (stereo not drawn) reads 7.6% (active); that for `NS(=O)(=O)c1ccc(CCNC(=O)/C=C/c2ccc(Cl)cc2)cc1`, 75.6% (inactive).
Still for that read-out and setting: the result for `C[C@H]1[C@H]2C3=CC[C@@H]4[C@@]5(C)C/C(=C/c6ccco6)C(=O)C(C)(C)[C@@H]5CC[C@@]4(C)[C@]3(C)CC[C@@]2(C(=O)N2CCOCC2)CC[C@@H]1C` reads 29.4% (inactive); that for `COC1=C(Br)C(=O)C(OC)=C(Br)C1=O`, 42.7% (inactive).
Same read-out and setting: in the case of `Cn1cc(-c2csc(-c3cn(CCN)c4ccc(F)cc34)n2)c2cccnc21` it was 2.79% (active); in that of `O=C1/C(=C\c2ccco2)SC(=S)N1CCc1ccc(O)cc1`, 95.7% (inactive); in that of `COc1cccc(-c2nn(-c3ccccc3)cc2-c2ccnc(NCCNS(=O)(=O)c3ccccc3)c2)c1`, 12.7% (inactive).
As to `C[C@]12CC[C@@H]3c4ccc(O)cc4CC[C@H]3[C@@H]1C[C@H](O)[C@@H]2O`, the growth is 99.2% (inactive).
Consider `COc1cc2c3c(c4c5ccccc5[nH]c4c2c(OC)c1OC)C(=O)N(O)C3=O`, for which the growth is 14.3% (inactive).
Same read-out and setting: in the case of `Clc1cc(Cl)cc(Nc2ccc3c(OCCCN4CCOCC4)cccc3n2)c1` it was 6.22% (active); in that of `C/C(=N/NC(N)=S)C(=O)O`, 90% (inactive); in that of `CCCCC[C@H]1C/C=C2/C(=O)C(Cl)=C[C@@H]2C/C=C\CCCC(=O)O1`, 2.6% (active).
The same measure, in the same setting: the result for `Cn1c2ccccc2c2c3c(c4c5cccnc5[nH]c4c21)C(=O)N(O)C3=O` reads 11.4% (inactive).
Still for that read-out and setting: in the case of `O=C1CN(c2ccccc2)C(=O)C1C(=O)Nc1ccc(Cl)c(Cl)c1` (stereo not drawn) it was 1.54% [100 µM] (active); in that of `CCc1cccc(CC)c1NC(=O)c1sc2nc3c(cc2c1N)CCCC3`, 18.2% (inactive); in that of `Cc1cccc2c1NC(=O)[C@@]21[C@H](C(=O)c2ccccc2)[C@]2(C(=O)Nc3ccccc32)[C@H]2CCCN21`, -6.48% [100 µM] (active).
As to `C[C@H]1OC(=O)/C=C/[C@@H](O)[C@@H](O)CCCCCCCC[C@@H]1O`, the growth was 118% (inactive).
The same measure, in the same setting: in the case of `COc1cccc(-c2nn(-c3ccccc3)cc2-c2ccnc(NCCNS(=O)(=O)c3cccc(F)c3)c2)c1` it was 9.17% (active).
For the molecule `CCCC(=O)N1CCCCC1CC` (stereo not drawn), the growth is 102% (inactive).
Turning to `CC(=O)O[C@@H]1CCN2C(=O)N(C)c3ccccc3[C@@H]2C1`, the growth was 93.3% (inactive).
Still for that read-out and setting: in the case of `O=C(/C=C\c1ccc2c(c1)OCO2)/C=C/c1ccc2c(c1)OCO2` it was 10.5% (inactive).
In the case of `O=C1NC(c2ccc(Cl)c(Cl)c2)=C/C1=C\c1ccccc1`, the growth was 17.1% (inactive).
The same measure, in the same setting: the result for `O=C1C=Cc2ncccc2C1=O` reads 12.2% (inactive).
Still for that read-out and setting: the result for `COc1ccc(C2C(C#N)=C(N)Oc3c2sc2c(F)cccc32)cc1` (stereo not drawn) reads 11.6% (inactive); that for `COC(=O)[C@]12CC[C@@H](C)[C@H](C)[C@@H]1C1=CC[C@@H]3[C@@]4(C)C(c5ncon5)=C[C@@](C)(CO)C4=CC[C@@]3(C)[C@]1(C)CC2`, -15.5% (active).
As for `Cc1cc2nc3c4cc(Cl)ccc4n(CCN(C)C)c3nc2cc1C`, the growth is 5.12% (active).
Still for that read-out and setting: the result for `COc1cc2c(cc1-c1c(C)noc1C)ncc1nc(C3CC3)n([C@H](C)COC(F)F)c12` reads 25.5% (inactive); that for `CCCCC[C@H]1CC=C2C(=O)C(Cl)=C[C@@H]2CC=CCCCC(=O)O[C@@H](CCCCC)CC=C2C(=O)C(Cl)=C[C@@H]2CC=CCCCC(=O)O[C@@H](CCCCC)CC=C2C(=O)C(Cl)=C[C@@H]2CC=CCCCC(=O)O1`, 6.25% [8 µM] (active).
On the same count and under the same terms, the result for `NC(=O)[C@@H]1CC2CCC1C2` (stereo partly drawn) reads 90.6% (inactive); that for `C=C(C)[C@@H]1CC[C@]2(C=O)CC[C@]3(C)[C@H](CC[C@@H]4[C@@]5(C)C/C(=C/c6cccnc6)C(=O)C(C)(C)[C@@H]5CC[C@]43C)[C@@H]12`, 40.6% (inactive).
Still for that read-out and setting: in the case of `Cc1cc(N(CCNc2ccnc3cc(Cl)ccc23)Cc2ccco2)nc(Cl)n1` it was -14.5% (active).
For `CN(C)c1ccc(N)c2ccccc12`, the growth is 55% (inactive).
As for `CSc1ccc(N(C)c2nc(C)nc3c2CCC3)cc1`, the growth is 1.95% (active).
Still for that read-out and setting: in the case of `C=C(C)[C@@H]1CC[C@]2(C(=O)NNC(=O)c3cccnc3)CC[C@]3(C)[C@H](CC[C@@H]4[C@@]5(C)CCCNC(C)(C)[C@@H]5CC[C@]43C)[C@@H]12` it was 18.9% (inactive).

The next assay concerns RPMI-8226 leukemia. Described as above. The note with it: 10 µM unless noted.
Turning to `O=C1c2ccccc2C(=Cc2ccccc2)c2ccccc21`, the growth is 22.4% (inactive).
Still for that read-out and setting: the result for `N#CC1=C(N)Oc2c(sc3c(F)cccc23)C1c1ccc(Cl)cc1` (stereo not drawn) reads 10.6% (inactive); that for `O=C(Nc1ccc(/C=C2\SC(=O)N(Cc3ccc(OC(F)(F)F)cc3)C2=O)cc1)c1ccc(Cl)c([N+](=O)[O-])c1`, -11.2% (active).
On the same count and under the same terms, the result for `C[C@@H](C(=O)O)c1ccc2c3cc(Cl)ccc3n(Cc3cc(=O)oc4ccc(Cl)cc34)c2c1` reads 109% (inactive); that for `Cn1c(=O)c2c(nc(Br)n2CC(=O)Nc2ccc(F)cc2)n(C)c1=O`, 79.1% (inactive); that for `COC(=O)C(N)CSC(c1ccccc1)(c1ccccc1)c1ccccc1` (stereo not drawn), 30.9% (inactive).
Same read-out and setting: the result for `NS(=O)(=O)c1ccc(CCNC(=O)/C=C/c2ccc(Cl)cc2)cc1` reads 98.3% (inactive); that for `C[C@H]1[C@H]2C3=CC[C@@H]4[C@@]5(C)C/C(=C/c6ccco6)C(=O)C(C)(C)[C@@H]5CC[C@@]4(C)[C@]3(C)CC[C@@]2(C(=O)N2CCOCC2)CC[C@@H]1C`, 40.4% (inactive).
On to `COC1=C(Br)C(=O)C(OC)=C(Br)C1=O`, for which the growth was 101% (inactive).
Same read-out and setting: in the case of `Cn1cc(-c2csc(-c3cn(CCN)c4ccc(F)cc34)n2)c2cccnc21` it was 67.9% (inactive); in that of `O=C1/C(=C\c2ccco2)SC(=S)N1CCc1ccc(O)cc1`, 83.1% (inactive); in that of `COc1cccc(-c2nn(-c3ccccc3)cc2-c2ccnc(NCCNS(=O)(=O)c3ccccc3)c2)c1`, 19.1% (inactive).
Still for that read-out and setting: the result for `C[C@]12CC[C@@H]3c4ccc(O)cc4CC[C@H]3[C@@H]1C[C@H](O)[C@@H]2O` reads 98.6% (inactive).
Still for that read-out and setting: in the case of `COc1cc2c3c(c4c5ccccc5[nH]c4c2c(OC)c1OC)C(=O)N(O)C3=O` it was 31.6% (inactive).
On to `Clc1cc(Cl)cc(Nc2ccc3c(OCCCN4CCOCC4)cccc3n2)c1`, for which the growth was 11.1% (inactive).
Still for that read-out and setting: in the case of `C/C(=N/NC(N)=S)C(=O)O` it was 75.2% (inactive); in that of `CCCCC[C@H]1C/C=C2/C(=O)C(Cl)=C[C@@H]2C/C=C\CCCC(=O)O1`, -23.5% (active).
Regarding `Cn1c2ccccc2c2c3c(c4c5cccnc5[nH]c4c21)C(=O)N(O)C3=O`, the growth was 39.6% (inactive).
For the molecule `O=C1CN(c2ccccc2)C(=O)C1C(=O)Nc1ccc(Cl)c(Cl)c1` (stereo not drawn), the growth is 34.9% [100 µM] (inactive).
The same measure, in the same setting: the result for `CCc1cccc(CC)c1NC(=O)c1sc2nc3c(cc2c1N)CCCC3` reads 85.8% (inactive); that for `Cc1cccc2c1NC(=O)[C@@]21[C@H](C(=O)c2ccccc2)[C@]2(C(=O)Nc3ccccc32)[C@H]2CCCN21`, 30.9% [100 µM] (inactive); that for `C[C@H]1OC(=O)/C=C/[C@@H](O)[C@@H](O)CCCCCCCC[C@@H]1O`, 101% (inactive).
The same measure, in the same setting: in the case of `COc1cccc(-c2nn(-c3ccccc3)cc2-c2ccnc(NCCNS(=O)(=O)c3cccc(F)c3)c2)c1` it was 23.7% (inactive); in that of `CCCC(=O)N1CCCCC1CC` (stereo not drawn), 95.7% (inactive); in that of `CC(=O)O[C@@H]1CCN2C(=O)N(C)c3ccccc3[C@@H]2C1`, 104% (inactive).
Take `O=C(/C=C\c1ccc2c(c1)OCO2)/C=C/c1ccc2c(c1)OCO2`: the growth was -9.97% (active).
The same measure, in the same setting: in the case of `O=C1NC(c2ccc(Cl)c(Cl)c2)=C/C1=C\c1ccccc1` it was 48.3% (inactive); in that of `O=C1C=Cc2ncccc2C1=O`, 27.6% (inactive); in that of `COc1ccc(C2C(C#N)=C(N)Oc3c2sc2c(F)cccc32)cc1` (stereo not drawn), 11.8% (inactive).
For `COC(=O)[C@]12CC[C@@H](C)[C@H](C)[C@@H]1C1=CC[C@@H]3[C@@]4(C)C(c5ncon5)=C[C@@](C)(CO)C4=CC[C@@]3(C)[C@]1(C)CC2`, the growth is -32.4% (active).
The same measure, in the same setting: in the case of `Cc1cc2nc3c4cc(Cl)ccc4n(CCN(C)C)c3nc2cc1C` it was -11.5% (active).
On the same count and under the same terms, the result for `COc1cc2c(cc1-c1c(C)noc1C)ncc1nc(C3CC3)n([C@H](C)COC(F)F)c12` reads 17.8% (inactive).
The same measure, in the same setting: in the case of `CCCCC[C@H]1CC=C2C(=O)C(Cl)=C[C@@H]2CC=CCCCC(=O)O[C@@H](CCCCC)CC=C2C(=O)C(Cl)=C[C@@H]2CC=CCCCC(=O)O[C@@H](CCCCC)CC=C2C(=O)C(Cl)=C[C@@H]2CC=CCCCC(=O)O1` it was 2.73% [8 µM] (active).
In the case of `NC(=O)[C@@H]1CC2CCC1C2` (stereo partly drawn), the growth is 93.3% (inactive).
On the same count and under the same terms, in the case of `C=C(C)[C@@H]1CC[C@]2(C=O)CC[C@]3(C)[C@H](CC[C@@H]4[C@@]5(C)C/C(=C/c6cccnc6)C(=O)C(C)(C)[C@@H]5CC[C@]43C)[C@@H]12` it was 35.5% (inactive); in that of `Cc1cc(N(CCNc2ccnc3cc(Cl)ccc23)Cc2ccco2)nc(Cl)n1`, -29.5% (active); in that of `CN(C)c1ccc(N)c2ccccc12`, 68.8% (inactive).
On the same count and under the same terms, the result for `CSc1ccc(N(C)c2nc(C)nc3c2CCC3)cc1` reads 23.5% (inactive).
Still for that read-out and setting: in the case of `C=C(C)[C@@H]1CC[C@]2(C(=O)NNC(=O)c3cccnc3)CC[C@]3(C)[C@H](CC[C@@H]4[C@@]5(C)CCCNC(C)(C)[C@@H]5CC[C@]43C)[C@@H]12` it was 46.6% (inactive).
